# PubChem BioAssay (NCATS)
# Inconclusive results are not listed. Where a call stands in place of a potency, no number is given. Calls of active or inactive are those of the source. Unless noted, calls come from the whole dose curve; as a rule, active = well fitted curve in the direction sought with a large enough effect; inconclusive = small, poorly fitted or top-dose-only effect, or another doubt; inactive = no such curve, though single readings can be large; an effect the other way counts as inactive or inconclusive.
# Experiments:
# [1] = Primary qHTS for small molecule stabilizers of the endoplasmic reticulum resident proteome: Secreted ER Calcium Modulated Protein (SERCaMP) assay (AID 1508630)
# Summary of the method: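 GLuc-SERCaMP-expressing SH-SY5Y cells, pretreated 16 h with compound, are challenged with thapsigargin to empty ER calcium stores; after 4 h, coelenterazine is added directly to the medium and luminescence is imaged.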
# [2] = target: Lysosomal acid glucosylceramidase (Homo sapiens) (UniProt P04062); test: Glucocerebrosidase-p2 (AID 348; in the data active = potency below about 10 µM; note: potency is the fitted concentration of half-maximal effect); conditions: purified GBA, blue fluorogenic substrate, 40 min
# Chain of Lysosomal acid glucosylceramidase (Homo sapiens) (P04062 whole entry, looked up): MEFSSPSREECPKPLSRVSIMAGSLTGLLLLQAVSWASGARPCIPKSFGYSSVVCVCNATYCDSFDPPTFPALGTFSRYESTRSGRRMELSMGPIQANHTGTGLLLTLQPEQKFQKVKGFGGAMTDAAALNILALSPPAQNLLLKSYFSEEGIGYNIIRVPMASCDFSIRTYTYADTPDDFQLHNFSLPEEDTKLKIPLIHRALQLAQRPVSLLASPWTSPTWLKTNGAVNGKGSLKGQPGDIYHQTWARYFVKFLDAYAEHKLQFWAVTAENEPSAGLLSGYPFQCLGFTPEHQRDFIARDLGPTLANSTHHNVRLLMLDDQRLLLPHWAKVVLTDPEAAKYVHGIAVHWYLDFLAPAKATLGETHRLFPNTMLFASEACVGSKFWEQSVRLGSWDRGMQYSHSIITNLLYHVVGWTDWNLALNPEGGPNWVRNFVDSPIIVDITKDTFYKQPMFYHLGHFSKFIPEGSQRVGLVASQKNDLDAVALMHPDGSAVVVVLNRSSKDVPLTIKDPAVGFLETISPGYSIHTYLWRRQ
# Summary of the method: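 Compounds titrated from 0.6 nM upwards against 0.2 nM enzyme in pH 5.9 citric acid/KH2PO4, taurocholate, tween-20; blue fluorogenic substrate 80 uM, 40 min room temperature, stopped and read Ex 365/Em 440 for AC50.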
# [3] = AP1 Signaling Pathway (AID 357; active = well fitted curve in either direction with a large enough effect, not every such curve was filed as active;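 note: ME-180 reporter cells stimulated with EGF at its EC50 level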); conditions: ME-180 AP-1-bla reporter, EGF-induced, beta-lactamase ratio, 5 h; at 7.69 µM (top of the series) unless noted
# Summary of the method: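 Cells are seeded overnight, exposed to compound titrations and an EC50 level of EGF for 5 hours at 37 °C, then loaded with CCF4 dye for 2.5 hours. Beta-lactamase activity under the AP-1 element is read as a blue/green ratio.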
# [4] = target: Cytochrome P450 1A2 (Homo sapiens) (UniProt P05177); test: p450-cyp1a2 (AID 410; calls by dose curve; note: potency is the fitted concentration of half-maximal effect)
# Chain of Cytochrome P450 1A2 (Homo sapiens) (P05177 whole entry, looked up): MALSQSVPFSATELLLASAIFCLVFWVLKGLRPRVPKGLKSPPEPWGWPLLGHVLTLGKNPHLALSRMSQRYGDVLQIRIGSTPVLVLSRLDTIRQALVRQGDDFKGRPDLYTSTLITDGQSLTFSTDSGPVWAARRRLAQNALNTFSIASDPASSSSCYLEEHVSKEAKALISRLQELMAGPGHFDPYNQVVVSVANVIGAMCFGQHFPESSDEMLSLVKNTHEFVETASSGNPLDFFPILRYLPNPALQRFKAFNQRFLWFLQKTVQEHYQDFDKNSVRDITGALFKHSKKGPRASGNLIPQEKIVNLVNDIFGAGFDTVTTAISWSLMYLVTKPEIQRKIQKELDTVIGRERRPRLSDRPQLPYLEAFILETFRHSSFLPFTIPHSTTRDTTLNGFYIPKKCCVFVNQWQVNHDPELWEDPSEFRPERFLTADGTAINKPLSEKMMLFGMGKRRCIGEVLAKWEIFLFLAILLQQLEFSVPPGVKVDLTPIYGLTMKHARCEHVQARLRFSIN
# Summary of the method: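 20nM CYP1A2 with 100uM Luciferin-ME (at Km) in 100mM KPO4; compound preincubated 10 min, NADPH regeneration added, 60 min at room temperature. Luciferin quantified by luminescence after detection reagent; normalized to 57 uM furafylline.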
# [5] = Stat Signaling Pathway (AID 446; active = well fitted curve in either direction with a large enough effect, not every such curve was filed as active;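 note: ME-180 cervical cancer cells given 40 pM IL-6 alongside compound; SIE-controlled beta-lactamase reporter measured as 460/530 nm FRET emission ratio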); conditions: ME-180 SIE beta-lactamase reporter, IL-6 stimulated, 5 h; at 7.69 µM (top of the series) unless noted
# Summary of the method: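 ME-180 SIE-bla cells; overnight plating; cpd + IL-6 40 pM, 5 h, 37 C; LiveBLAzer 2.5 h RT; 460/530 nm emission ratio. Normalized to 300 pM IL-6 and 125 nM JAK inhibitor controls.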
# [6] = target: Glucocorticoid receptor (Homo sapiens) (UniProt P04150); test: GR-EFC Redistribution (AID 451; calls by dose curve; note: potency is the fitted concentration of half-maximal effect); conditions: CHO-K1 GR-EFC translocation, beta-gal luminescence, 2 h
# Chain of Glucocorticoid receptor (Homo sapiens) (P04150 whole entry, looked up, the tested form may be a part): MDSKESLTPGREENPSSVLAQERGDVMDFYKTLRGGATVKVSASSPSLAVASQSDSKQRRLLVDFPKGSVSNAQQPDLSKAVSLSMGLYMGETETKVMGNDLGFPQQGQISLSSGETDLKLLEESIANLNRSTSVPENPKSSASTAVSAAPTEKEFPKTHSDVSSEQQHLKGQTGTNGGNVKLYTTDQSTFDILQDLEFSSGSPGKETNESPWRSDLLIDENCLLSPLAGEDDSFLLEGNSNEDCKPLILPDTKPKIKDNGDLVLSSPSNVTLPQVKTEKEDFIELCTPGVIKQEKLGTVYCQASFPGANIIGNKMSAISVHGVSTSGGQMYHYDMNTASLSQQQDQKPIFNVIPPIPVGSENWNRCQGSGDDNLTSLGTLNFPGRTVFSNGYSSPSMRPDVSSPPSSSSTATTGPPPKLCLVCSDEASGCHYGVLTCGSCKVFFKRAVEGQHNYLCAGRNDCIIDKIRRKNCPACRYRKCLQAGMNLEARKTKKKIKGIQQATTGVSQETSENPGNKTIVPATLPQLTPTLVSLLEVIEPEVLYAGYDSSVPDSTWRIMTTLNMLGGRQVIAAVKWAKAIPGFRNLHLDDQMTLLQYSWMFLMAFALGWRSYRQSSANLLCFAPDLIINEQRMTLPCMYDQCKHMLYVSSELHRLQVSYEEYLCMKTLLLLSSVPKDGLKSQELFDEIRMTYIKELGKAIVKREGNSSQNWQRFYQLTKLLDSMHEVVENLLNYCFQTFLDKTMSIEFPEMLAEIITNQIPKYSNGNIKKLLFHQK
# Summary of the method: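 CHO-K1 cells expressing nuclear EA and GR-ED fragments of b-gal; compounds titrated up to 46 uM final, 2 h at 37 C. GR nuclear translocation read as complemented b-gal luminescence after 1 h RT detection.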
# [7] = target: 3',5'-cyclic-AMP phosphodiesterase 4B (Homo sapiens) (UniProt Q07343); test: qHTS Assay for Inhibitors of PDE-IV (AID 607; active = well fitted activation curve with a large enough effect in the main read-out, with a control signal flat, not every such curve was filed as active)
# Summary of the method: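 ACTOne HEK293 cells carry a modified cAMP-gated CNG channel and express endogenous PDE4; plated 1000 cells/well, compounds up to 22.9 uM final. Membrane-potential dye fluorescence (ex 535/em 590) was read; parental cells received 10 uM forskolin + 100 uM RO 20-1724.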
# [8] = target: Cytochrome P450 3A4 (Homo sapiens) (UniProt P08684); test: qHTS Assay for Inhibitors and Substrates of Cytochrome P450 3A4 (AID 884); note: nearly all actives have a fitted effect of over 50% in size; note: potency is the fitted concentration of half-maximal effect
# Chain of Cytochrome P450 3A4 (Homo sapiens) (P08684 whole entry, looked up): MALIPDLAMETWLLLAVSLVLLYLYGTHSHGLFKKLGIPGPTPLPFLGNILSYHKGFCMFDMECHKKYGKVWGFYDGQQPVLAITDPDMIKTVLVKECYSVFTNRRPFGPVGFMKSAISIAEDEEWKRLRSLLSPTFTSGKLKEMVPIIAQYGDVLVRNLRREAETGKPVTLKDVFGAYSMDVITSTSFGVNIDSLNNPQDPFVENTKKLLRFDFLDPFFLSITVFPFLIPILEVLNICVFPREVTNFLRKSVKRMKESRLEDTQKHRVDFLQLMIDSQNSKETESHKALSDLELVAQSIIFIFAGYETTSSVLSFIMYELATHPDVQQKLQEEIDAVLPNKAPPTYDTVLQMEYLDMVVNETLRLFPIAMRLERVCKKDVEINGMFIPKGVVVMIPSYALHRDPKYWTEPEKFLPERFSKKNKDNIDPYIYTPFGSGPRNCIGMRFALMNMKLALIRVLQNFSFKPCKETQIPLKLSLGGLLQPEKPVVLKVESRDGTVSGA
# Summary of the method: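 20 nM human CYP3A4 with 25 uM Luciferin-PPXE (at KM) in 200 mM KPO4, preincubated 10 min with compound; NADPH regeneration started a 60 min RT reaction. Luciferin detected by luminescence, normalized to 57 uM ketoconazole as full inhibition.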
# [9] = target: Cytochrome P450 3A4 (Homo sapiens) (UniProt P08684); test: qHTS Assay for Activators of Cytochrome P450 3A4 (AID 885); note: nearly all actives have a fitted effect of over 65% in size; note: potency is the fitted concentration of half-maximal effect
# Summary of the method: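 20nM CYP3A4 + 25uM Luciferin-PPXE (=KM), 200mM KPO4; cpd 10 min RT; NADPH regen, 60 min RT; stop w/ detection buffer, 20 min; luminescence. Normalized to 57 uM ketoconazole.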
# [10] = qHTS Assay for Lipid Storage Modulators (AID 1519; calls by dose curve); conditions: Drosophila S3 cells, BODIPY lipid droplet/cell ratio, laser cytometry, cells loaded with oleic acid; for activity change, negative = inhibition: at 57.5 µM (top of the series)
# Summary of the method: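 Cells seeded at 5,000 per well were treated with compounds over a concentration series and loaded with oleic acid (400 uM, as added). Lipid droplet fluorescence (488 nm excitation, 500-530 nm channel) was read by laser-scanning cytometry and normalized to 20 uM Triacsin C.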
# [11] = target: Rap guanine nucleotide exchange factor 3 (Homo sapiens) (UniProt O95398); test: Confirmatory qHTS for agonist of cAMP-regulated guanine nucleotide exchange factor 3 (EPAC1) (AID 1645881);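 note: EPAC1 catalysed release of BODIPY-GDP from Rap1B seen as fluorescence loss; nearly all actives have a fitted effect of over 75% in size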
# Chain of Rap guanine nucleotide exchange factor 3 (Homo sapiens) (O95398 whole entry, looked up): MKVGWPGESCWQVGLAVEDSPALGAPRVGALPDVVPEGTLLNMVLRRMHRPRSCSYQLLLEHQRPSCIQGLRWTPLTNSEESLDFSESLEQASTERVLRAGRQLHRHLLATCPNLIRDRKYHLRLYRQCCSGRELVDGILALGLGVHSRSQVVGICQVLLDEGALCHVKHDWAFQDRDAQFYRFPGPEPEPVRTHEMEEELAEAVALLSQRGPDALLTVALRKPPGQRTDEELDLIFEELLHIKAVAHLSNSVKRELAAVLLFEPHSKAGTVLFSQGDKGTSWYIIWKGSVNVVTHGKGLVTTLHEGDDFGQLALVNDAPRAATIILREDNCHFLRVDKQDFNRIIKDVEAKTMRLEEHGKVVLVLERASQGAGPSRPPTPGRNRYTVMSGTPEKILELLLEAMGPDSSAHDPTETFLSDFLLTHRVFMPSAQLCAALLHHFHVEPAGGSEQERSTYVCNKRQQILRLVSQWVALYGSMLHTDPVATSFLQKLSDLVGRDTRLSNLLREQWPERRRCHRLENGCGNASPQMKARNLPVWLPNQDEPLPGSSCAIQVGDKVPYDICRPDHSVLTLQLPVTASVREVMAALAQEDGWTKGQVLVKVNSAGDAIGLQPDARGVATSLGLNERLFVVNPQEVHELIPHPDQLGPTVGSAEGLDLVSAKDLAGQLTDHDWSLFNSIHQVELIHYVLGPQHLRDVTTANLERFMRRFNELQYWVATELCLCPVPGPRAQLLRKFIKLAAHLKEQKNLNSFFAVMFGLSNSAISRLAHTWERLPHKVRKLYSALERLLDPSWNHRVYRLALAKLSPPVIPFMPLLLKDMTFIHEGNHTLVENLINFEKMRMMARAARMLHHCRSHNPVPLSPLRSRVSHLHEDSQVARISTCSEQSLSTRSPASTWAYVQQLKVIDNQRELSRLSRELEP
# [12] = target: Rap guanine nucleotide exchange factor 4 (Homo sapiens) (UniProt Q8WZA2); test: Confirmatory qHTS for agonist of cAMP-regulated guanine nucleotide exchange factor 4 (EPAC2) (AID 1645884);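 note: nucleotide exchange releases bodipy-GDP from Rap1 and this lowers its fluorescence; nearly all actives have a fitted effect of over 65% in size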
# Chain of Rap guanine nucleotide exchange factor 4 (Homo sapiens) (Q8WZA2 whole entry, looked up): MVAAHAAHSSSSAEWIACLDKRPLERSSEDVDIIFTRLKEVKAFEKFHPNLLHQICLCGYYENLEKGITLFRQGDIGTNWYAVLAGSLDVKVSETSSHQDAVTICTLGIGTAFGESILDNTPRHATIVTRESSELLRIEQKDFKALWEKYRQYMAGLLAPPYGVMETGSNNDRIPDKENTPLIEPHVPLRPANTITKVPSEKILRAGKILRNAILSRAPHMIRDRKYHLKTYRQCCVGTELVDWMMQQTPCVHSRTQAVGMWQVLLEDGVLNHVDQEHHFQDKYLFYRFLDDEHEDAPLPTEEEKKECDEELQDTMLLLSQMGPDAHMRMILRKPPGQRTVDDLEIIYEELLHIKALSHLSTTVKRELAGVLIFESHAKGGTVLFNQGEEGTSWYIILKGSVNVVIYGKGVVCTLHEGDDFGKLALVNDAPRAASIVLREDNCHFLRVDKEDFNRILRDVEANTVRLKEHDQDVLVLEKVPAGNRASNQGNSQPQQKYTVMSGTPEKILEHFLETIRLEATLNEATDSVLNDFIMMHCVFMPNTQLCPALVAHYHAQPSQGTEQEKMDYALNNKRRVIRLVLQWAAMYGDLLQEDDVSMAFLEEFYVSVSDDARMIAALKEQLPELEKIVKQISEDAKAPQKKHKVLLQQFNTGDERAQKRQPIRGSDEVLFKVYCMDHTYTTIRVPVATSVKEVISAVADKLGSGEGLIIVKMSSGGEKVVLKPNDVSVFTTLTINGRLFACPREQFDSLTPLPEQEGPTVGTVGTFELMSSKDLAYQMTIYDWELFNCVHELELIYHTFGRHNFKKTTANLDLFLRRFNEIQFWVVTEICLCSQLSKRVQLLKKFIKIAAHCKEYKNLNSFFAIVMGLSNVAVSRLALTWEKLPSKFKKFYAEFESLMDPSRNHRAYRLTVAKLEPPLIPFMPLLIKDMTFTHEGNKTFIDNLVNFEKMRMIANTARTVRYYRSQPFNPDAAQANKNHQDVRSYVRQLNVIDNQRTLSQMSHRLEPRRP
# [13] = target: Rap guanine nucleotide exchange factor 4 (Homo sapiens) (UniProt Q8WZA2); test: Confirmatory qHTS for antagonist of cAMP-regulated guanine nucleotide exchange factor 4 (EPAC2) (AID 1645885); note: nearly all actives have a fitted effect of over 25% in size; note: potency is the fitted concentration of half-maximal effect
# [14] = target: Glucocorticoid receptor (Homo sapiens) (UniProt P04150); test: GR-GFP Redistribution (AID 450;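 active = compounds whose dose series gives a full or clear partial fitted curve of increased nuclear translocation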; note: potency is the fitted concentration of half-maximal effect); conditions: U2OS GR-GFP nuclear translocation, laser cytometry, 2 h
# [15] = target: Mitogen-activated protein kinase 10 (Mus musculus) (UniProt Q61831); test: JNK3 AlphaScreen Assay (AID 530; active = well fitted curve in either direction with a large enough effect, not every such curve was filed as active;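 note: kinase came from lysate of stimulated human HepG2 cells; signal reports phosphorylation of biotinylated GST-cJun 1-79 at Ser73 with 10 µM ATP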)
# Summary of the method: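 Pre-activated (IL-1β/TNFα) JNK3 in HepG2 lysates phosphorylates biotin-GST-cJun(1-79), 10 uM ATP; anti-phospho-cJun(Ser73) AlphaScreen read at room temperature, pH 7.6 Tris buffer. Compounds pre-incubated 15 min as titrations.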
# [16] = target: Dual specificity protein kinase CLK4 (Homo sapiens) (UniProt Q9HAZ1); test: qHTS Assay for Inhibitors of CDC-like Kinase 4 (Kinase-Glo Assay) (AID 1770); note: nearly all actives have a fitted effect of over 65% in size
# Chain of Dual specificity protein kinase CLK4 (Homo sapiens) (Q9HAZ1 whole entry, looked up): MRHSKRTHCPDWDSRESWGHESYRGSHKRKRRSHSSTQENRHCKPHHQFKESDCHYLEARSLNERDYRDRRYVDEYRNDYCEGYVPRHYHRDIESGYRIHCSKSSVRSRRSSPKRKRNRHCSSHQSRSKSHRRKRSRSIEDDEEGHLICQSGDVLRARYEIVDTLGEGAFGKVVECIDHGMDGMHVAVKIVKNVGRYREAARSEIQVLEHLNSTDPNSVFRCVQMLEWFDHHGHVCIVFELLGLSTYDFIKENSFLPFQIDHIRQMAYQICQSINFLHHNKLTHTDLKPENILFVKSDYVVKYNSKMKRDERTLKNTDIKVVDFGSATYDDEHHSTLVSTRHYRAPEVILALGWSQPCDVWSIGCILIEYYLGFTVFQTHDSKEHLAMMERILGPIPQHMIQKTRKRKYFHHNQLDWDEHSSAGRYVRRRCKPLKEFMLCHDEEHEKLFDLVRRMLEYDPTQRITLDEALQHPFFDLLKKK
# Summary of the method: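 Recombinant human Clk4 (25 nM) phosphorylated RS repeat peptide (100 uM) with 1 uM ATP in Tris pH 7.5/MgCl2/EGTA/DTT/Triton buffer for 4.5 h at room temperature. Residual ATP was quantified by Kinase-Glo luciferase luminescence.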
# [17] = target: Dual specificity protein kinase CLK4 (Homo sapiens) (UniProt Q9HAZ1); test: qHTS Assay for Inhibitors of CDC-like Kinase 4 (ADP-Glo Assay) (AID 1771); note: nearly all actives have a fitted effect of over 70% in size
# Summary of the method: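 25 nM Clk4 with 100 uM RS repeat peptide and 1 uM ATP (final) in buffer with 2 mM MgCl2, 0.5 mM EGTA, 2.5 mM DTT, 0.01% Triton X-100; 1 h at room temperature; ADP-Glo luminescence for ADP formed.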
# [18] = target: Dual specificity protein kinase CLK4 (Homo sapiens) (UniProt Q9HAZ1); test: qHTS Assay for Inhibitors of CDC-like Kinase 4 (ADP-FP Assay) (AID 1795); note: nearly all actives have a fitted effect of over 60% in size
# Summary of the method: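 Recombinant human Clk4 (6.25 nM) phosphorylated RS repeat peptide (100 uM) with 1 uM ATP in Tris pH 7.5/MgCl2/EGTA/DTT/Triton buffer for one hour. ADP was quantified by Transcreener competitive fluorescence polarization against an ADP calibration curve.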
# [19] = target: Ubiquitin carboxyl-terminal hydrolase 1 (Homo sapiens) (UniProt O94782); test: Inhibitors of USP1/UAF1: Pilot qHTS (AID 504865);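 note: rhodamine fluorescence freed from ubiquitin-rhodamine substrate followed over time; top concentration of the series differs between compounds; nearly all actives have a fitted effect of over 35% in size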
# Summary of the method: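 USP1/UAF1 complex (1nM) preincubated with compound 15 min at room temperature, then Ub-Rho substrate (150nM final) added. Fluorescence read kinetically at 480/540 nm, 6 reads every 60 seconds. Buffer: 50mM HEPES pH 7.8, 0.5mM EDTA, 0.1 mg/ml BSA, 1mM TCEP, 0.01% Tween-20.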
# [20] = measured here: cell count channel max response
# [21] = measured here: lipid channel max response
smiles,measurement,setting,value
O=C1Nc2ccccc2C(=O)N2CCC[C@@H]12,Potency,[1],inactive
O=C(c1cccc(F)c1)N1CCC2(CC1)CN(c1cccc(-c3ccccc3)c1)C2,Potency,[2],> 11.4 µM (inactive)
same,"activity change, negative = inhibition",[3],-6.1% (inactive)
same,Potency,[4],12.6 µM (active)
same,"activity, negative = inhibition",[5],-13.4% (inactive)
same,Potency,[6],> 46 µM (inactive)
same,Potency,[7],inactive
same,Potency,[8],inactive
same,Potency,[9],3.16 µM (active)
same,"activity change, negative = inhibition",[10],-19.2% (inactive)
same,max response,[10]; [20],-4.49%
same,max response,[10]; [21],-20.8%
same,Potency,[1],inactive
same,outcome,[11],inactive
same,outcome,[12],inactive
same,Potency,[13],inactive
CC1=CC(=O)C2=C(C)C[C@H](OC(=O)Cc3ccccc3)C3[C@H](OC(=O)[C@H]3C)C12 (stereo partly drawn),Potency,[1],inactive
COC(=O)/C(=C1/OC(=O)C(c2ccccc2)=C1O)c1ccccc1,Potency,[1],inactive
Nc1nc(=S)c2ncn([C@@H]3O[C@H](CO)[C@@H](O)[C@H]3O)c2[nH]1,Potency,[1],inactive
CC1=CC(=O)CC(C)(C)C1(O)/C=C/C(C)=C/C(=O)O (stereo not drawn),Potency,[1],inactive
COc1cc(O)c2c(=O)cc(C)oc2c1CC=C(C)C,Potency,[9],inactive
same,"activity change, negative = inhibition",[10],15% (inactive)
same,max response,[10]; [20],7.83%
same,max response,[10]; [21],11.5%
same,Potency,[1],inactive
same,outcome,[11],inactive
same,outcome,[12],inactive
same,Potency,[13],22.1 µM (active)
O=C(O)C1Cc2c([nH]c3ccccc23)C(c2coc3ccccc3c2=O)N1 (stereo not drawn),Potency,[1],inactive
Cc1cccc(CNc2nc(-c3ccc4c(c3)OCO4)nc3ccccc23)c1,Potency,[2],> 11.4 µM (inactive)
same,"activity change, negative = inhibition",[3],-27.3% (inactive)
same,Potency,[4],0.631 µM (active)
same,"activity, negative = inhibition",[5],-19.3% (inactive)
same,Potency,[14],> 46 µM (inactive)
same,Potency,[6],> 46 µM (inactive)
same,outcome,[15],inactive
same,Potency,[8],0.398 µM (active)
same,Potency,[9],inactive
same,"activity change, negative = inhibition",[10],-7.8% (inactive)
same,max response,[10]; [20],-19.2%
same,max response,[10]; [21],-24.8%
same,Potency,[16],inactive
same,Potency,[17],inactive
same,Potency,[18],inactive
same,Potency,[19],inactive
same,Potency,[1],inactive
same,outcome,[11],inactive
same,outcome,[12],inactive
